Measured values: PubChem BioAssay (NCI)
About 79,000 compounds went through this panel and 15% of them were active in at least one assay; those are over-represented in the sample as a whole. Rule as the data show it: active = growth inhibition above about 70%; inactive = the rest.

Assays:
[1] = NCI Yeast Anticancer Drug Screen. Data for the rad50 strain (AID 155);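 also: 0% = growth of vehicle-only cultures of the same strain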; details: S. cerevisiae rad50 strain growth inhibition; at 50.0 µM; stronger effect = higher value
In short: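 Readout: growth inhibition relative to vehicle-treated cultures. Compound exposure was carried out in a genetically defined yeast strain deficient in DNA damage repair.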

[2] = NCI Yeast Anticancer Drug Screen. Data for the mec2-1 strain (AID 157); details: S. cerevisiae mec2-1 strain, at 50.0 µM, stronger effect = higher value
In short: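 Cells of the genetically defined mec2-1 yeast strain are incubated with test compound. Inhibition of growth is calculated against vehicle-treated controls.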

[3] = NCI Yeast Anticancer Drug Screen. Data for the sgs1 mgt1 strain (AID 161);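 also: 0% = growth of cultures given vehicle only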; details: S. cerevisiae sgs1 mgt1 strain, at 50.0 µM, stronger effect = higher value
In short: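 Mutant yeast exposed to compound; growth scored against vehicle-only wells.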

[4] = NCI Yeast Anticancer Drug Screen. Data for the cln2 rad14 strain (AID 165);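 also: 0% = growth equal to vehicle treated cultures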; details: S. cerevisiae cln2 rad14 strain, at 50.0 µM, stronger effect = higher value
In short: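 The screen exposed genetically defined yeast (cln2 rad14) to test compounds and scored growth inhibition relative to vehicle-treated controls.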

[5] = NCI Yeast Anticancer Drug Screen. Data for the bub3 strain (AID 167); details: S. cerevisiae bub3 mutant strain, at 50.0 µM, stronger effect = higher value
In short: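 Readout: yeast growth inhibition, expressed relative to vehicle-only wells. The test organism is a mutant strain from a panel with lesions in DNA repair or checkpoint genes.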

[6] = NCI Yeast Anticancer Drug Screen. Data for the mlh1 rad18 strain (AID 175); details: S. cerevisiae mlh1 rad18 strain growth inhibition; at 50.0 µM; stronger effect = higher value
In short: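 Compound-treated yeast growth, normalised to vehicle controls. Strain bears defined DNA repair mutations.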

Measured: growth inhibition

N#Cc1ccc(NN=NCCOCCCl)cc1
inactive: [1] 18.3% | [2] 26.6% | [3] 17.9% | [4] 34.9% | [5] 27.1% | [6] 23.6%

COc1ccc(-c2nc(N)nc3c2CN(CCCC(=O)O)C3=O)cc1
inactive: [1] -4.65% | [2] 30.3% | [3] -4.25% | [4] -30.8% | [5] 9.3% | [6] -10.4%

c1scc2c1COCCOCCOCCOCc1cscc1COCCOCCOCCOC2
inactive: [1] -20.2% | [2] -26.1% | [3] -38.4% | [4] 26.6% | [5] -30.4% | [6] -46.5%

N/N=C(\N)SCc1ccc(N=C=S)cc1
inactive: [1] -4.8% | [2] 6.85% | [3] 17.4% | [4] 18.9% | [5] 16.5% | [6] 15.5%

NNCCc1n[nH]c(=O)n1N
inactive: [1] -3.5% | [2] -18.4% | [3] 9.55% | [4] 2.55% | [5] 5.1% | [6] -8.15%

CCOC(=O)/C(C#N)=C(\C)c1ccccc1
inactive: [1] 9.65% | [2] -5.3% | [3] 1.2% | [4] 5.15% | [5] -25.7% | [6] -17.6%

Cn1c(=O)c2c(nc(NCCOC(=S)S)n2C)n(C)c1=O
inactive: [1] -44.8% | [2] 1.8% | [3] -10.3% | [4] 32.5% | [5] 5.3% | [6] 15.9%

COc1ccc(C2NC(C(=O)O)Cc3c2[nH]c2ccccc32)cc1OC (stereo unspecified)
inactive: [1] -12.2% | [2] -5.6% | [3] -14.8% | [4] -12.9% | [5] -4.3% | [6] -22%

C[s+]1c2ccccc2c2ccccc21
inactive: [1] -65.8% | [2] -46.4% | [3] -32.9% | [4] -22.6% | [5] -13.2% | [6] -49.8%

CC(C(=O)O)C(Nc1ncnc2c1ncn2C1OC(CO)C(O)C1O)C(=O)O (stereo unspecified)
inactive: [1] -8.4% | [2] -12.2% | [3] -27.6% | [4] -2.1% | [5] 3.5% | [6] -26.4%

Cc1cc(S(=O)(=O)Nc2n[nH]c(Nc3ccc(Cl)cc3)n2)c(S)cc1Cl
inactive: [1] -8.1% | [2] -14.9% | [3] 6.7% | [4] 7.05% | [5] 0.35% | [6] 17.4%

[O-][n+]1cc(N=Nc2ccc(Cl)cc2)nn1-c1ccc(Cl)cc1
inactive: [1] -11.6% | [2] -33.8% | [3] -8.5% | [4] 9.85% | [5] -1.1% | [6] -14.3%

Cc1nc(C)c(Cc2ccccc2)o1
inactive: [1] 1.05% | [2] 20.9% | [3] 18.1% | [4] 27.6% | [5] 5.3% | [6] 30.7%

O=C(Cc1cccc2c(=O)cc(-c3ccccc3)oc12)OCCN1CCOCC1
inactive: [1] 18.9% | [2] 31.4% | [3] 0.95% | [4] 7.4% | [5] 26.9% | [6] 29.4%

Nc1ccc([N+](=O)[O-])c(Cl)c1
inactive: [1] 5.35% | [2] -8.3% | [3] -11% | [4] -18.1% | [5] -13.1% | [6] 13.3%

Cc1nc(C)c(N2CCN(S(N)(=O)=O)CC2)c(=O)[nH]1
inactive: [1] -70.3% | [2] -26.9% | [3] -30.8% | [4] 6.6% | [5] 3.4% | [6] -21.8%

CCOC(=O)/C(=C/c1cn(C(C)=O)c2ccccc12)P(=O)(OC)OC
inactive: [1] -28.9% | [2] -4.1% | [3] -1.15% | [4] 13.8% | [5] 5.75% | [6] -15.8%

CC(=O)N(C(C)=O)n1c(Cc2ccc(Cl)cc2)nn(C(C)=O)c1=O
inactive: [1] 7.85% | [2] -15.1% | [3] -9.2% | [4] 4.5% | [5] 10.7% | [6] -7.6%

CCCCN(C=O)c1ccccc1
inactive: [1] 3.15% | [2] 9.65% | [3] 2.95% | [4] 7.15% | [5] -8.45% | [6] 27.9%

COc1cc(O)c(C(C)=O)c(OC)c1
inactive: [1] -8.25% | [2] -12.8% | [3] -10.1% | [4] -31.1% | [5] -0.2% | [6] -2.05%

COc1ccc(Cl)c2c(=O)c3ccc4c(c3[nH]c12)C(=O)c1ccccc1C4=O
inactive: [1] 21.8% | [2] -5.6% | [3] 4.25% | [4] -17.6% | [5] 3.8% | [6] 4.65%
